ATXN2 expr inh: ATXN2 expression inhibition; Potency, µM (doses to about 57 µM), inactives show top-dose activity change, negative = inhibition, most hits filed as inhibitors; 360,000 compounds, 0.72% hits; HEK-293 ATXN2-luciferase reporter, luminescence, 24 h; also: potency is read from the fitted curve at half-maximal effect; % is scaled to controls: 0 for no effect and ±100 for the full control effect; nearly all actives have a fitted effect of over 55% in size
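qHTS (up to 57 uM final) was run with 24 h compound exposure of reporter cells at 37 °C. Each well was multiplexed: SteadyGlo luminescence measured ATXN2-luciferase expression after a fluorogenic Gly-Phe-AFC viability readout (25 uM final).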
D3 antag: blocks the human D3 dopamine receptor; P35462; D3R cells, DiscoveRx beta-arrestin luminescence, antagonist mode; hits give low values; max response, negative = inhibition, %; 360,000 compounds, 2.5% hits; in the data active = max response below about -50%; inconclusive = no clear call, values can overlap the other calls; also: % is scaled to controls: 0 for no effect and ±100 for the full control effect
Target sequence (P35462 whole entry, looked up): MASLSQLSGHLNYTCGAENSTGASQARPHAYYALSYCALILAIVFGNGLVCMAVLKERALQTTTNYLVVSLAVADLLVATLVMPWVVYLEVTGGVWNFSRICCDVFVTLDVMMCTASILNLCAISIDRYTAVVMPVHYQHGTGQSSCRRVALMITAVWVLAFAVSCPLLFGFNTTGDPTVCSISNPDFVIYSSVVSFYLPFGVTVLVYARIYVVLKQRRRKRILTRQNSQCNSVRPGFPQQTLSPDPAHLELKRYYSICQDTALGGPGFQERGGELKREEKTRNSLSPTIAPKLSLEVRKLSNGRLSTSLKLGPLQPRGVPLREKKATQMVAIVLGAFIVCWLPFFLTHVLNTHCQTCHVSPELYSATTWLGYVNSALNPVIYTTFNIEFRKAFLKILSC
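Cells plated overnight at 1500 cells/well, then exposed to library compounds with dopamine controls for 90 minutes at 37 degrees C. DiscoveRx reagent added for 30–60 minutes at room temperature; luminescence read, quantitative HTS format.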
ATXN viability: viability counter-screen for ATXN expression inhibitors; S2 cells (HEK-293 line with an ATXN2-luciferase reporter) viability, CellTiter-Fluor protease fluorescence, 24 h; Potency, µM (titrated, usually from 56.7 µM), usual class: cytotoxic; 400,000 compounds, 0.49% hits; also: potency is read from the fitted curve at half-maximal effect; nearly all actives have a fitted effect of over 40% in size
a7 integrin act: activators of alpha7 integrin expression for muscular dystrophy | AID 624291 | Potency, µM (doses to about 38.3 µM), for inactives: at the top dose activation, actives largely listed as activators | alpha7betagal myoblasts, beta-gal FDG fluorescence, 48 h | 350,000 compounds, 0.064% hits;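 also: potency is read from the fitted curve at half-maximal effect; 100% = response of the positive control SU9516; nearly all actives have a fitted effect of over 60% in size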
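Alpha7betagal+/- myoblasts (passage 13) were plated 16-24 hr, then exposed to compounds (1:260 dilution of DMSO stock) for 48 hours at 37C. After MPER lysis, β-galactosidase reporter activity was read as FDG fluorescence (ex 480/em 540) after 30 minutes.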
D3 ag: D3 dopamine receptor (human) agonism; D3R DiscoveRx beta-arrestin cells, luminescence, 90 min; 410,000 compounds, 0.58% hits; AID 652048; max activation, %; in the data active = max activation above about 30%; also: 0% is about no effect
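Agonist-mode cell screen: cells plated at 1500/well and incubated overnight at 37 °C, then exposed to library compounds for 90 min at 37 °C. Detection reagent was added for 30–60 min at room temperature, and luminescence was read.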
IL-1B inflam inh: blocks inflammasome-driven IL-1 beta release | THP-1 LPS/ATP IL-1B secretion, AlphaLISA, 16 h; hits give low values | activity change, % at 57.5 µM | 360,000 compounds, 4.7% hits; in the data active = activity change below about -50%; inconclusive = mostly about -30% to -49%; also: % is scaled to controls: 0 for no effect and ±100 for the full control effect
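THP-1 cells pretreated 1 hr with compounds (up to 57.5 uM final), then stimulated with LPS (250 ng/mL final) plus ATP (1.25 mM final); secreted IL-1B measured by AlphaLISA after 16 hr, decreased signal indicating inhibition.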
* marks the source's active call; other numbers are inactive results; i = inactive; ? = inconclusive; · = no result shown; ! = not confirmed by another sample. Hits are enriched below; roughly 7% of the tested compounds scored in any of these assays. Unless noted, calls follow the shape of the dose curve; as a rule, active = well fitted curve in the direction sought with a large enough effect; inconclusive = small, poorly fitted or top-dose-only effect, or another doubt; inactive = no such curve, though single readings can be large; an effect the other way counts as inactive or inconclusive.

SMILES	ATXN2 expr inh	D3 antag	ATXN viability	a7 integrin act	D3 ag	IL-1B inflam inh
Cc1ccc(-c2ccccc2)n1-c1ccc(C(=O)O)cc1	·	-2.2	?	7.4%	-0.1	-8.2
O=C(N/N=C/c1[nH]c2ccccc2c1Cl)c1cccc(Br)c1	-16.2%	3.1	i	0.0%	-1.5	-83.9*
CCCCCCNC(=O)O[C@H]1Cn2c(=O)ccc(=O)n2[C@@H]2CN(S(=O)(=O)c3ccc(C)cc3)C[C@]12O	14.1µM*	-16.7	20µM*	-63.6%	-7.4	-105.7*
N#Cc1ccc(C(=O)Nc2cc(S(=O)(=O)N3CCOCC3)ccc2N2CCOCC2)cc1	·	2.2	i	13.2%	3.8	15.1
N#C/C(=C(/O)COC(=O)c1ccc2c(c1)OCCO2)c1nc2ccccc2[nH]1	8.9%	-62.1*	?	-19.2%	-2.4	-65.5*
COC(=O)c1c(C)[nH]c(O)c1C=Nc1ccc(C(C)C)cc1	46.9%	-8.1	?	3.5%	6.9	-101.2*
COc1cc(NC(=O)NCCN2CCN(c3ccc(Cl)cc3)CC2)ccc1C	-18.6%	?	i	-36.1%	-11.9	-60.1*
CCCNC(=O)c1cc(C2CCCCN2C(=O)c2cc(C(C)(C)C)nn2C)on1 (stereo not drawn)	1.7%	0.1	i	·	1.2	19.2
O=C(NNc1c2ccccc2nc2ccccc12)c1cccc(O)c1	-12.5%	-29.3	i	20.6%	-3.6	-79.7*
NC(=O)CCS(=O)(=O)CCN1CCCCC1	-4.5%	-3.1	i	2.8%	1.4	-4.0
Cc1ccc(N=CC=C2OC(C)(C)C(C)(C)O2)c(C)c1	5.6%	18.8	i	3.2%	1.1	-15.9
CSCCC1(C(=O)O)NC(c2ccccc2O)C2C(=O)N(C(C)C)C(=O)C21 (stereo not drawn)	-4.4%	48.0	i	-23.4%	-6.6	6.2
COC(=O)CC1C(=O)NC2CCCCC2N1C(=O)CCl (stereo not drawn)	4.8%	24.9	i	0.0%	5.7	-61.9*
O=c1[nH]c(Sc2ccc([N+](=O)[O-])cc2[N+](=O)[O-])nc2ccccc12	·	-1.1	?	-54.2%	-7.1	-22.5
CCOC(=O)C1(Cc2ccccc2C)CCCN(C(=O)COC)C1 (stereo not drawn)	23.4%	-12.9	i	26.6%	-0.3	0.0
CN1CCN(c2cc(-c3cc(O)c4ncccc4c3)ccn2)CC1	10µM*	·	?	·	·	·
COc1ccccc1NS(=O)(=O)c1cccc(C(=O)N2CCCC2)c1	-9.1%	-5.7	i	-7.8%	7.6	5.3
COc1cccc(CN2CCCC(C(=O)N3CCCCC3)C2)c1OC (stereo not drawn)	·	-61.4*	·	22.3%	-6.0	-22.2
CCc1ccccc1Nc1cc(C(=O)NCCCN(C)C2CCCCC2)c2ccccc2n1	?	·	15.8µM*	·	-15.0	·
COc1ccc(-c2nc(-c3ccccc3)c(-c3ccc(O)cc3)[nH]2)cc1	·	·	·	·	-4.9	·
CCC/C=C1/CCCOC(C(=O)NCc2ccc(C)o2)(C(F)(F)F)C1 (stereo not drawn)	?	10.2	i	-23.6%	-7.5	-62.7*
CCn1cc(C(=O)NCc2ccccc2)c(=O)c2cc(F)c(N3CCN(C(=O)c4ccco4)CC3)cc21	?	30.9	i	6.6%	5.6	-63.7*
O=C(Nc1ccc(S(=O)(=O)N2CCOCC2)cc1)c1cc(Cl)ccc1NS(=O)(=O)c1ccc(Cl)s1	-12.0%	·	15.8µM*!	·	·	·
O=C1N(Cc2cccnc2)C[C@@H]2C[C@@H](c3ccccc3C#Cc3ccccc3)N3CCC[C@@]123	-17.4%	-23.0	i	-10.4%	-14.7	-11.4
COc1ccc(/C=N/OCC(=O)Nc2nc3ccccc3s2)cc1	-4.2%	6.9	?	24.0%	3.1	12.0
SMILES	ATXN2 expr inh	D3 antag	ATXN viability	a7 integrin act	D3 ag	IL-1B inflam inh
CCN=c1scc(-c2ccc(F)cc2)n1/N=C/c1ccccn1	38.4%	-10.8	·	-4.3%	-2.5	-50.8*
c1ccc(CN2CCN(CCN3CCn4c3nc3ccccc34)CC2)cc1	-7.9%	-71.8*	i	-0.3%	0.6	-18.4
CCOc1nc(N=C(N)N)nc2c(C)cccc12	?	7.1	?	9.1%	-0.3	-12.3
Cc1ccc(NC2=C/C(=N/S(=O)(=O)c3cccs3)c3ccccc3C2=O)cc1	7.94µM*	-71.6*	7.94µM*	-62.4%	-11.6	-88.9*
COc1ccc(Cl)cc1N1C(=O)C2CCCN2C1c1cccc(F)c1 (stereo not drawn)	-8.7%	0.0	i	-1.1%	-7.5	25.3
O=c1cc(NS(=O)(=O)c2ccccc2)nc(SCc2ccc(Cl)cc2)[nH]1	3.1%	8.7	?	0.7%	9.7	-56.4*
CN(C#N)c1nc(Cl)nc(Nc2cccc(Cl)c2)n1	-9.9%	-5.6	i	-2.5%	0.1	-90.7*
Cc1cc(C(=O)N2CCCC(Nc3ccc(F)cc3)C2)n(C)n1 (stereo not drawn)	3.0%	10.6	i	-22.6%	2.1	45.2
CC/C(=N\Nc1ccccc1[N+](=O)[O-])c1ccc(O)cc1	-6.4%	-57.4*	?	0.0%	-11.5	-22.7
COc1ccc(CN2C(=O)C(Cc3ccccc3)Nc3ncnc(N4CCCCC4)c32)cc1 (stereo not drawn)	-3.3%	-53.1*	i	-5.9%	-23.9	-14.1
CC1(C(=O)NS(=O)(=O)c2cccs2)CCN1C(=O)CC1CCCC1 (stereo not drawn)	7.4%	13.5	i	·	8.2	27.4
CN(C)c1ccc(C(=O)C(O)c2ccccc2)cc1 (stereo not drawn)	6.2%	8.6	i	-15.2%	-7.5	-7.0
O=[N+]([O-])c1ccc(N/N=C/c2cccc(O)c2O)cc1	0.7%	-50.3*	?	-14.1%	1.4	?
NC(=S)N/N=C/c1ccccc1OC(=O)/C=C/c1ccccc1	1.78µM*	-7.1	?	?	-0.9	?
COc1ccccc1NC(=O)COc1ccc2ccccc2c1	19.8%	-8.3	i	-2.7%	0.5	-13.8
Cc1ccc(-c2cnc(C(O)c3c(C)cccc3C)[nH]2)cc1 (stereo not drawn)	7.3%	-54.7*	i	·	-11.8	5.3
O=C(CC1NCCN(Cc2ccccc2)C1=O)Nc1ccc(Cl)cc1 (stereo not drawn)	-9.3%	1.4	i	?	-6.3	-8.9
COc1ccc(CNCCS(=O)(=O)NC2CCCC2)cc1	4.6%	-25.3	i	1.2%	-41.1	46.3
COc1cc(C2Nc3ccccc3C(=O)N2NS(C)(=O)=O)ccc1O (stereo not drawn)	1.7%	19.7	i	14.5%	1.7	6.3
CCOc1ncnc2c1[nH]c1ccccc12	-6.3%	3.2	i	0.0%	-23.3	?
